Potency and growth rescue (activation) data for 100 compounds are collected here from PubChem BioAssay AID652104 (National Center for Advancing Translational Sciences (NCATS), 2013).

Structures are written as SMILES. Values joined by “and” are separate entries in the source; they are usually repeats but may differ in a detail not shown here. Equal values may be shown once. Out of some 410,000 compounds screened, about 7,200 (1.8%) were called active. Roughly 7% stayed inconclusive and do not appear here. What follows is part of a selection rich in actives, with near analogues and random picks from the rest. A call without a number means that no potency is given here. Values without a mark were called inactive. The call rests on the fitted dose curve; in most records, active means well fitted activation curve with a large enough effect; inconclusive means small, poorly fitted or top-dose-only effect, or another doubt; inactive means no such curve, though single readings can be large or run the other way.
Potency means the concentration at half of the fitted maximal effect.

This test in a line: qHTS of TDP-43 Inhibitors. Further: nearly all actives have a fitted effect of over 50% in size. The following applies: TDP-43 expressing yeast growth rescue, BacTiter-Glo, 24 h; series mostly up to 46.1 µM. In outline: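 Luminescence from BacTiter-Glo reports growth of TDP-43-expressing yeast after 24 hr at 30 deg C with compound. Cells were raffinose-pregrown to mid-log, then seeded in galactose medium at OD600=0.02.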
Take `COc1cc(NC(=O)c2noc3c2CSc2ccccc2-3)cc(OC)c1OC`: the Potency result is “inactive”.

For the compound `O=C(NCCc1ccccn1)c1ccc(COc2ccccc2)o1`, the Potency result is “inactive”.

On to `O=C(CSc1nc(-c2cccc(F)c2)[nH]c1-c1ccccc1)Nc1ccc2c(c1)OCO2`, for which the Potency was 20 µM (active).

`CCOC(=O)N1CCc2c(sc3c2C(=O)NC(c2ccccc2F)N3)C1` (stereo not given): the Potency entry was “inactive”.

On to `CCOC(=O)c1ccc2c(c1)N(Cc1cccc(OC)c1)C(=O)c1ccccc1S2(=O)=O`, for which the Potency entry is “inactive”.

Regarding `COc1ccc(CCNC(=O)c2nn(C)c3c2CSc2ccccc2-3)cc1OC`, the Potency is 11.2 µM (active).

On to `O=C1OCC2=C1C(c1ccc(Cl)cc1)c1cc3c(cc1O2)OCO3` (stereo not given), for which the Potency entry is “inactive”.

Take `Cc1cccc(NC(=O)CSc2nnc(CNC(=O)c3cccc(C)c3)n2-c2ccccc2)c1`: the Potency result is “inactive”.

In the case of `Cc1cccc(CNC(=O)c2sc(=O)n(Cc3ccccc3C)c2C)c1`, the Potency entry is “inactive”.

In the case of `O=C(c1cc(-c2ccc(O)cc2)on1)N1CCCc2ccccc21`, the Potency is 12.6 µM (active).

On to `Cc1cccc(-n2c(C)cc(/C=N/NC(N)=S)c2C)c1`, for which the Potency was 35.5 µM (active).

Regarding `CCOC(=O)c1c(S(=O)(=O)NCC(=O)Nc2ccc(Cl)c(C(F)(F)F)c2)c(C)n(C)c1C`, the Potency result is “inactive”.

With `CC(C)c1ccc(NC(=O)C2CCN(c3nc(-c4ccc(C(C)C)cc4)no3)CC2)cc1`, the Potency result is “inactive”.

Take `O=C(/C=C/c1ccc(Cl)c([N+](=O)[O-])c1)c1cccnc1`: the Potency is 3.16 µM (active).

Take `COc1ccc(Cn2ccnc2SCC(=O)Nc2ccc3c(c2)OCO3)cc1`: the Potency entry is “inactive”.

In the case of `CC(C)CNC(=O)COC(=O)c1ccccc1OCC(=O)Nc1ccc(Br)cc1`, the Potency entry is “inactive”.

On to `CCOC(=O)CSc1ncc(-c2cccc(Cl)c2)cn1`, for which the Potency result is “inactive”.

Consider `O=C(c1ccc(N2CCOCC2)c([N+](=O)[O-])c1)N1CCN(S(=O)(=O)c2cccs2)CC1`, for which the Potency result is “inactive”.

Turning to `CC(C)(C)c1ccc(S(=O)(=O)Nc2ccc(O)c(Sc3nc4ccccc4s3)c2)cc1`, the Potency entry was “inactive”.

For the compound `Cc1ccc2nc(NC(=O)c3nc(SCc4ccccc4F)ncc3Cl)sc2c1`, the Potency entry is “inactive”.

Turning to `COc1ccccc1NC(=O)c1cc(C2CC2)nc2c1c(C)nn2-c1ccc(C)cc1`, the growth rescue (activation) was 0% [at 9.22 µM].

Turning to `CC(=O)N1c2ccccc2CC1C(=O)N1CCN(c2ccc(F)cc2)CC1` (stereo not given), the Potency entry is “inactive”.

In the case of `Cc1nnc(SCC(=O)NCCOc2ccc(Cl)cc2)n1-c1ccccc1`, the Potency entry is “inactive”.

With `Cc1ccc(-n2ncc3c(=O)n(Cc4cccc(C(F)(F)F)c4)cnc32)cc1C`, the Potency result was “inactive”.

For the compound `CCCCn1c(=S)[nH]c2ncccc2c1=O`, the Potency entry is “inactive”.

For the compound `Nc1c(C(=O)c2cccs2)sc2nsc(SCCN3CCCCC3)c12`, the Potency entry is “inactive”.

As for `Cc1cccc(C(=O)Nc2ccc(-c3nc4ccccc4s3)c(C)c2)c1`, the Potency entry is “inactive”.

On to `CCc1nnc(SCC(=O)Nc2cc(OC)ccc2OC)nc1CC`, for which the Potency entry was “inactive”.

Regarding `CCOc1ccccc1C(=O)NCC(c1ccc(N(C)C)cc1)N1CCCC1` (stereo not given), the Potency result was “inactive”.

On to `CC(C)(C)c1ccc(S(=O)(=O)NC(=O)C2(C)CCN2C(=O)CC2CC2)cc1` (stereo not given), for which the Potency entry was “inactive”.

Consider `CC(=O)N1CCc2cc(S(=O)(=O)NC(Cc3ccccc3)C(=O)NCc3ccc(C)cc3)ccc21` (stereo not given), for which the Potency result was “inactive”.

Take `CCCCCc1ccc(-c2ccc(C(=O)O)cc2)nc1`: the Potency is 3.16 µM (active).

In the case of `CCC(c1nnnn1-c1ccc2c(c1)OCCO2)N1CCN(c2ccc(C(F)(F)F)cn2)CC1` (stereo not given), the Potency is 22.4 µM (active).

For the compound `COc1ccc(Cl)cc1NC(=O)CSc1nc(=O)[nH]c2c1CCCC2`, the Potency entry was “inactive”.

As to `CCOC(=O)c1ccc[n+](CC(=O)Nc2ccccc2OC(F)F)c1`, the growth rescue (activation) is 1.27% [at 0.397 µM].

Regarding `O=C1OC(C(=O)Nc2cccc(Br)c2)Cc2ccccc21` (stereo not given), the Potency result was “inactive”.

`COc1ccc(N(CC(=O)N2CCCCCC2)S(=O)(=O)c2ccccc2)cc1`: the Potency entry was “inactive”.

As to `COc1ccc(Cl)cc1NC(=O)COC(=O)C(CC(C)C)N1C(=O)C2CC=CCC2C1=O` (stereo not given), the Potency result was “inactive”.

`CCN(c1ncnc2c1cnn2-c1ccc(C)cc1)C1CCCCC1`: the Potency result was “inactive”.

Consider `COc1ccc(SCc2cc(=O)c3ccc(C)c(C)c3[nH]2)cc1`, for which the Potency entry was “inactive”.

In the case of `Cc1nn2c(=O)cc(COC(=O)c3ccccc3NC(=O)COc3ccccc3C)nc2s1`, the Potency entry is “inactive”.

As to `Cc1ccccc1OCC(=O)Nc1ccc(N2CCN(C(=O)C(C)C)CC2)c(Cl)c1`, the Potency was 25.1 µM (active).

As to `CC(=O)N1CCCc2cc(S(=O)(=O)Nc3ccc(Cl)cc3F)ccc21`, the Potency result was “inactive”.

For the compound `CCOC(=O)CNc1nc(Cl)nc(Nc2ccccc2)n1`, the Potency result is “inactive”.

`O=C(NCc1nnnn1-c1ccc(Cl)cc1)c1ccc2c(c1)OCO2`: the Potency result is “inactive”.

On to `O=C(Nc1c2c(nn1-c1ccc(F)cc1)CS(=O)C2)C12CC3CC(CC(C3)C1)C2` (stereo not given), for which the Potency result was “inactive”.

On to `Cc1cccc(C)c1NC(=O)N1CC(C)OC(C)C1` (stereo not given), for which the Potency result was “inactive”.

Take `CC(Nc1ccc([N+](=O)[O-])cc1[N+](=O)[O-])c1ccccc1` (stereo not given): the Potency was 12.6 µM (active).

Regarding `CCN(CCCNC(=O)Cn1ncc2c([nH]c3ccccc32)c1=O)c1cccc(C)c1`, the Potency result is “inactive”.

`CC1CC(=O)N(CC(=O)Nc2cccc(Cl)c2)c2ccccc2S1(=O)=O` (stereo not given): the Potency result was “inactive”.

In the case of `COc1ccc(CCNC(=O)c2ccc3c(c2)sc2nc(-c4ccc(C)cc4)cn23)cc1OC`, the Potency result is “inactive”.

As to `CCOc1ccc(NC(=O)c2cc(S(=O)(=O)N3CCCC3)c[nH]2)cc1`, the Potency entry was “inactive”.

In the case of `O=c1onc(-c2cccs2)n1Cc1ccccc1`, the Potency was 12.6 µM (active).

Take `Cc1ccc2ncc(C(=O)Nc3ccc(OC(F)(F)F)cc3)c(=O)n2c1`: the Potency result was “inactive”.

On to `CCC(C)N(C(=O)CSc1ncnc2c1cnn2-c1ccccc1)C1CCS(=O)(=O)C1` (stereo not given), for which the Potency entry is “inactive”.

Turning to `COc1ccc(CNC(=O)c2ccc(-c3cccnc3)c3ccoc23)cc1OC`, the Potency entry was “inactive”.

Regarding `COc1cccc(N2C(=O)CC(N3CCc4ccccc4C3)C2=O)c1` (stereo not given), the Potency is 17.8 µM (active).

Turning to `O=C(Nc1c(C(=O)N2CCN(c3ccc(F)cc3)CC2)oc2ccccc12)c1ccco1`, the Potency result is “inactive”.

In the case of `COc1ccc(C(O)c2nc(-c3ccc4c(c3)OCO4)cs2)cc1` (stereo not given), the Potency is 14.1 µM (active).

In the case of `COc1ccc2[nH]c3c(C)c4cc[n+](C)cc4c(C)c3c2c1`, the Potency entry was “inactive”.

For the compound `CCOC(=O)c1ccc(-c2ccc(/C=C(\C#N)C(=O)Nc3ccc(C)cc3)o2)cc1`, the Potency result was “inactive”.

Consider `CCOC(=O)c1ccc(-n2c(CCC(=O)O)ccc2-c2ccccc2)cc1`, for which the Potency is 25.1 µM (active) and 35.5 µM (active).

As to `COc1ccc(Br)cc1CNC(=O)c1cc(=O)[nH]c2ccc(S(=O)(=O)N3CCCC3)cc12`, the Potency entry was “inactive”.

Regarding `COc1ccc(NC(=O)Cn2c(=O)cc(C)c3c(C)nn(-c4cccc(Cl)c4C)c32)cc1OC`, the Potency result was “inactive”.

For `COc1ccc(Nc2nc(NCc3ccco3)nc(N/N=C/c3ccccc3Cl)n2)cc1`, the Potency was 17.8 µM (active).

Take `COc1ccc(-c2nc3cnccn3c2NC(C)(C)CC(C)(C)C)cc1O`: the Potency entry is “inactive”.

`COc1ccccc1N1CCN(c2ncnc3sc(C)c(-c4ccccc4)c23)CC1`: the Potency was 17.8 µM (active).

Consider `COc1ccc(-c2ccc(CN3C(C(C)C)C(=O)N(Cc4cn(CC5CCCCC5)nn4)CCS3(=O)=O)cc2)cn1` (stereo not given), for which the Potency result is “inactive”.

Regarding `Cc1ccc(COc2ccc(C(=O)NN)cc2)cc1`, the Potency is 15.8 µM (active).

Take `O=C(NNc1nc(N2CCCC2)nc(N2CCCC2)n1)c1ccccc1`: the Potency result is “inactive”.

With `Cc1ccc2cc(/C=N/NC(=O)[C@@H]3CCCN3)c(Cl)nc2c1`, the Potency was 4.47 µM (active).

`COc1ccc(C2=NN(C(=O)CSc3nnnn3C)C(c3ccco3)C2)cc1` (stereo not given): the Potency entry is “inactive”.

As to `O=C(CSc1nnc(CNC(=O)c2ccc(F)cc2)o1)Nc1ccc2c(c1)OCO2`, the Potency entry is “inactive”.

Consider `Cc1ccc(S(=O)(=O)N(Cc2nc(-c3ccc(Cl)cc3)no2)C2CCCCC2)cc1`, for which the Potency entry was “inactive”.

Take `COc1ccccc1OCCCn1c(-c2ccc(Cl)cc2)nc2ccccc2c1=O`: the Potency entry is “inactive”.

For the compound `O=C1C=C(c2cccc(Br)c2)C[C@@H](c2ccc(F)cc2)C1`, the Potency is 20 µM (active).

For `O=C(Nc1ccc2nc(SCC(=O)N3CCc4ccccc43)sc2c1)c1ccccc1F`, the Potency entry was “inactive”.

Take `Nc1ccccc1Sc1ccc(C(F)(F)F)cc1[N+](=O)[O-]`: the Potency was 11.2 µM (active).

Consider `O=C(OCc1ccc(-c2ccccc2)cc1)c1cccc(O)c1`, for which the Potency entry was “inactive”.

For the compound `Cc1ccc(S(=O)(=O)c2nc(-c3cccs3)oc2N2CCCCC2)cc1`, the Potency result was “inactive”.

As for `CCn1c(=O)cc(OCC(=O)Nc2cc(Cl)c(OC)cc2OC)c2ccccc21`, the Potency result is “inactive”.

Take `COc1ccccc1C(=O)Nc1cccc(C(=O)N2CCOCC2)c1`: the Potency entry was “inactive”.

As for `CC(C)(C)N(Cc1ccccc1)C(=O)c1ccncc1`, the Potency entry is “inactive”.

As for `CCn1cc(C(=O)N2CCN(c3cc(Cl)ccc3C)CC2)c(=O)c2cc(S(=O)(=O)N3CCCC3)ccc21`, the Potency result is “inactive”.

For `CCOC(=O)Cn1c(=O)n(C2CCCCC2)c2nc(-c3cccc(OC)c3)nc(C(N)=O)c21`, the Potency entry is “inactive”.

`CC(=O)c1ccc(OC(=O)N2CCOCC2)cc1`: the Potency result is “inactive”.

As for `CCCCCn1c(=O)[nH]c2cc(C(=O)NCCN(C)CCCC)ccc2c1=O`, the Potency result was “inactive”.

For `Cc1ccc(Cl)cc1N1CCN(C(=O)CN2C(=O)COc3ccc(S(=O)(=O)N4CCOCC4)cc32)CC1`, the Potency entry was “inactive”.

`COc1ccc([N+](=O)[O-])cc1NC(=O)COC(=O)/C=C/c1ccco1`: the Potency entry is “inactive”.

For the compound `CCOc1ccc(NC(=O)CSc2c3c(nc4ccccc24)CCCC3)cc1`, the Potency result is “inactive”.

Regarding `Clc1cccc(-n2ncc3c(NCCc4ccccc4)ncnc32)c1`, the Potency entry was “inactive”.

For the compound `Nc1nc(Nc2ccccc2F)nc(NC2CCCCC2)c1[N+](=O)[O-]`, the Potency entry is “inactive”.

On to `CCSc1nnc(NC(=O)c2cc(=O)c3cc(C)c(C)cc3o2)s1`, for which the Potency result is “inactive”.

As to `O=C(Nc1ccc2c(c1)OCO2)c1sc2cc(Cl)ccc2c1Cl`, the Potency result is “inactive”.

Take `O=C(Nc1nnc(-c2ccc(Cl)cc2)o1)c1ccccc1Br`: the Potency is 7.08 µM (active).

Take `COc1ccc(CNC(=O)c2cc3c(-c4ccccc4F)nn(C)c3s2)c(OC)c1`: the Potency result is “inactive”.

Turning to `O=Cc1c(Cl)cccc1Cl`, the Potency entry is “inactive”.

As for `CCOC(=O)c1cc2occc2n1CC(=O)N1CCN(C(=O)c2ccco2)CC1`, the Potency entry is “inactive”.

Consider `CC(C)(C)Cc1c(C2CCCCC2)nc2ccc(Br)cn12`, for which the Potency is 28.2 µM (active).

As to `CC(C)CC(=O)NCC(c1ccc2c(c1)OCO2)N1CCN(c2ccc(F)cc2)CC1` (stereo not given), the Potency result was “inactive”.
